Measured values: PubChem BioAssay (EPA / NIEHS)
Activity calls are given as the source filed them. How the source made its calls: active means hit-call score of the fitted dose curve at least 0.9, where 1 is the maximum; inactive means score below 0.9.

What was measured:
[1] = read-out: Interleukin-1 alpha (IL1a), IL1A (gene 3552); assay: BSK_KF3CT_IL1a: BioMAP Diversity Plus: KF3CT Assay for Interleukin-1 alpha (IL1a) Biomarker Activity (AID 2283070); details: primary human keratinocytes with fibroblasts; actives raise or lower the signal
How it was run: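 Human keratinocyte plus foreskin fibroblast primary co-culture, sampled 24 h after chemical dosing. IL-1a measured by ELISA; responses fitted bidirectionally against DMSO baseline (negative control), so gain or loss of signal both count.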

[2] = read-out: TIMP metallopeptidase inhibitor 2 (TIMP2), TIMP2 (gene 7077); assay: BSK_KF3CT_TIMP2: BioMAP Diversity Plus: KF3CT Assay for TIMP metallopeptidase inhibitor 2 (TIMP2) Biomarker Activity (AID 2283071); details: primary human keratinocytes with fibroblasts; actives raise or lower the signal
How it was run: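 Human primary keratinocyte/foreskin fibroblast co-culture dosed with chemical and sampled at 24 h. TIMP-2 levels quantified by ELISA; bidirectional fitting against DMSO negative control as baseline.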

[3] = read-out: Transforming growth factor beta 1 (TGFb1), TGFB1 (gene 7040); assay: BSK_KF3CT_TGFb1: BioMAP Diversity Plus: KF3CT Assay for Transforming growth factor beta 1 (TGFb1) Biomarker Activity (AID 2283072); details: primary human keratinocytes with fibroblasts; actives raise or lower the signal
How it was run: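 Human keratinocyte plus foreskin fibroblast primary co-culture, dosed with chemical for 24 h. TGF-b1 quantified by ELISA. Activity fitted bidirectionally against DMSO negative control as baseline.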

[4] = read-out: C-C motif chemokine 2 (Homo sapiens) (UniProt P13500); assay: BSK_KF3CT_MCP1: BioMAP Diversity Plus: KF3CT Assay for Monocyte Chemoattractant Protein 1 (MCP1/CCL2) Biomarker Activity (AID 2283073); details: primary human keratinocytes with fibroblasts; actives raise or lower the signal
How it was run: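 Human keratinocyte–foreskin fibroblast co-culture; MCP-1 measured by ELISA 24 h after dosing. Bidirectional fit vs DMSO; cytotoxicity tracked by SRB total protein in parallel cultures.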

[5] = read-out: Matrix Metallopeptidase 9 (MMP9), MMP9 (gene 4318); assay: BSK_KF3CT_MMP9: BioMAP Diversity Plus: KF3CT Assay for Matrix Metallopeptidase 9 (MMP9) Biomarker Activity (AID 2283074); details: primary human keratinocytes with fibroblasts; actives raise or lower the signal
How it was run: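 Keratinocyte plus foreskin fibroblast human primary skin co-culture was dosed with chemical and MMP-9 was quantified by ELISA 24 h later. Bidirectional curve fitting used DMSO as negative control and activity baseline.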

[6] = read-out: urokinase plasminogen activator (uPA), PLAU (gene 5328); assay: BSK_KF3CT_uPA: BioMAP Diversity Plus: KF3CT Assay for urokinase plasminogen activator (uPA) Biomarker Activity (AID 2283075); details: primary human keratinocytes with fibroblasts; actives raise or lower the signal
How it was run: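 Human keratinocyte plus foreskin fibroblast primary co-culture exposed to chemical for 24 h. uPA levels were quantified by ELISA, and activity was fitted bidirectionally against a DMSO negative-control baseline.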

[7] = read-out: CD40, CD40 (gene 958); assay: BSK_LPS_CD40: BioMAP Diversity Plus: LPS Assay for CD40 Biomarker Activity (AID 2283076); details: primary human HUVEC with PBMC; actives raise or lower the signal
How it was run: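 HUVEC plus PBMC co-culture stimulated with LPS; CD40 quantified by ELISA 24 h after compound dosing. Fitting was bidirectional relative to DMSO. SRB staining of parallel cultures flagged overt cytotoxicity.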

[8] = read-out: E-selectin (Homo sapiens) (UniProt P16581); assay: BSK_LPS_Eselectin: BioMAP Diversity Plus: LPS Assay for Eselectin Biomarker Activity (AID 2283077); details: primary human HUVEC with PBMC; actives raise or lower the signal
How it was run: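 Human umbilical vein endothelial cells co-cultured with PBMC under LPS stimulation; cell-surface E-selectin measured by ELISA 24 h after dosing. Change in either direction versus DMSO, with SRB total-protein staining in parallel cultures for cytotoxicity.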

[9] = read-out: Interleukin-8 (IL8), CXCL8 (gene 3576); assay: BSK_LPS_IL8: BioMAP Diversity Plus: LPS Assay for Interleukin-8 (IL8) Biomarker Activity (AID 2283078); details: primary human HUVEC with PBMC; actives raise or lower the signal
How it was run: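 Human umbilical vein endothelial cells co-cultured with PBMC, LPS-stimulated, exposed to compound for 24 h. IL-8 quantified by ELISA; fitted in both directions against DMSO, with SRB total-protein staining of parallel cultures for cytotoxicity.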

[10] = BSK_LPS_SRB: Viability Assessment in the BioMAP Diversity Plus: LPS Assay (AID 2283079); details: primary human HUVEC with PBMC;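 further: total protein by sulforhodamine B absorbance as a cytotoxicity measure; measured one day after compound addition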
How it was run: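 Co-culture of human umbilical vein endothelial cells and PBMC, read 24 h after dosing. Total protein by 0.1% SRB staining after 10% TCA fixation, absorbance at 560 nm; bidirectional fit against DMSO.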

[11] = read-out: Interleukin-1 alpha (IL1a), IL1A (gene 3552); assay: BSK_LPS_IL1a: BioMAP Diversity Plus: LPS Assay for Interleukin-1 alpha (IL1a) Biomarker Activity (AID 2283080); details: primary human HUVEC with PBMC; actives raise or lower the signal
How it was run: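 Human umbilical vein endothelial cells co-cultured with PBMC and stimulated with LPS; IL-1a measured by ELISA 24 h after dosing. Bidirectional fitting against DMSO; cytotoxicity checked by SRB staining in parallel cultures.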

[12] = read-out: Monocyte Chemoattractant Protein-1 (MCP1), CCL2 (gene 6347); assay: BSK_LPS_MCP1: BioMAP Diversity Plus: LPS Assay for Monocyte Chemoattractant Protein-1 (MCP1) Biomarker Activity (AID 2283081); details: primary human HUVEC with PBMC; actives raise or lower the signal
How it was run: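 Human umbilical vein endothelial cells co-cultured with PBMC, LPS-stimulated; secreted MCP-1 measured by ELISA 24 h after compound addition. Bidirectional curve fitting against DMSO baseline; SRB total-protein staining in parallel cultures for cytotoxicity.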

[13] = BSK_LPS_PGE2: BioMAP Diversity Plus: LPS Assay for Prostaglandin E2 (PGE2) Biomarker Activity (AID 2283082); details: primary human HUVEC with PBMC; actives raise or lower the signal
How it was run: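 HUVEC plus PBMC co-culture stimulated with LPS; secreted PGE2 quantified by ELISA 24 h after chemical dosing. Activity fitted bidirectionally against DMSO as negative control and baseline; parallel SRB total-protein staining served as cytotoxicity check.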

[14] = read-out: Macrophage colony-stimulating factor (MCSF), CSF1 (gene 1435); assay: BSK_LPS_MCSF: BioMAP Diversity Plus: LPS Assay for Macrophage colony-stimulating factor (MCSF) Biomarker Activity (AID 2283083); details: primary human HUVEC with PBMC; actives raise or lower the signal
How it was run: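 HUVEC–PBMC co-culture, M-CSF measured by ELISA 24 h after chemical dosing. Fitted in both directions relative to DMSO as negative control; overt cytotoxicity assessed by SRB total-protein staining in parallel cultures.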

[15] = read-out: Tumor necrosis factor (Homo sapiens) (UniProt P01375); assay: BSK_LPS_TNFa: BioMAP Diversity Plus: LPS Assay for Tumour Necrosis Factor alpha (TNFa) Biomarker Activity (AID 2283085); details: primary human HUVEC with PBMC; actives raise or lower the signal
How it was run: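 Human umbilical vein endothelial cells co-cultured with PBMC were exposed to test chemical and TNFa measured by ELISA 24 h after dosing. Bidirectional curve fitting was done relative to DMSO as negative control and baseline.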

[16] = read-out: Vascular cell adhesion molecule 1 (VCAM1), VCAM1 (gene 7412); assay: BSK_LPS_VCAM1: BioMAP Diversity Plus: LPS Assay for Vascular cell adhesion molecule 1 (VCAM1) Biomarker Activity (AID 2283086); details: primary human HUVEC with PBMC; actives raise or lower the signal
How it was run: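 Human umbilical vein endothelial cells co-cultured with peripheral blood mononuclear cells under LPS stimulation were exposed to test chemical for 24 h. VCAM-1 levels were then measured by ELISA, with bidirectional curve fitting relative to DMSO as negative control and baseline.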

[17] = read-out: CD38, CD38 (gene 952); assay: BSK_SAg_CD38: BioMAP Diversity Plus: SAg Assay for CD38 Biomarker Activity (AID 2283087); details: primary human HUVEC with PBMC; actives raise or lower the signal
How it was run: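 Fluorescence ELISA of cell-surface CD38 served as the read-out, with either increase or decrease fitted against DMSO controls. Cells were a human umbilical vein endothelium plus PBMC co-culture under SEB/TSST-1 stimulation, measured 24 h after dosing.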

[18] = read-out: CD40, CD40 (gene 958); assay: BSK_SAg_CD40: BioMAP Diversity Plus: SAg Assay for CD40 Biomarker Activity (AID 2283088); details: primary human HUVEC with PBMC; actives raise or lower the signal
How it was run: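 HUVEC plus PBMC co-culture, superantigen-activated, with CD40 read by ELISA 24 h after dosing. Curves fitted in both directions against DMSO. Overt cytotoxicity checked by parallel SRB total-protein staining.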

[19] = read-out: CD69, CD69 (gene 969); assay: BSK_SAg_CD69: BioMAP Diversity Plus: SAg Assay for CD69 Biomarker Activity (AID 2283089); details: primary human HUVEC with PBMC; actives raise or lower the signal
How it was run: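 ELISA, fluorescence read-out: CD69 on human umbilical vein endothelial cell + PBMC co-culture, 24 h post-dosing. Gain or loss of signal fitted bidirectionally against DMSO baseline.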

[20] = read-out: Tissue Factor, F3 (gene 2152); assay: BSK_LPS_TissueFactor: BioMAP Diversity Plus: LPS Assay for Tissue Factor Biomarker Activity (AID 2283084); details: primary human HUVEC with PBMC; actives raise or lower the signal
How it was run: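 Human umbilical vein endothelial cells co-cultured with PBMC were dosed with compound. Cell-surface CD142 was measured by ELISA 24 h later. Activity was fitted bidirectionally against DMSO, with SRB total-protein staining in parallel cultures for cytotoxicity.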

Measured: outcome

Sequence of Tumor necrosis factor (Homo sapiens) (P01375 whole entry, looked up): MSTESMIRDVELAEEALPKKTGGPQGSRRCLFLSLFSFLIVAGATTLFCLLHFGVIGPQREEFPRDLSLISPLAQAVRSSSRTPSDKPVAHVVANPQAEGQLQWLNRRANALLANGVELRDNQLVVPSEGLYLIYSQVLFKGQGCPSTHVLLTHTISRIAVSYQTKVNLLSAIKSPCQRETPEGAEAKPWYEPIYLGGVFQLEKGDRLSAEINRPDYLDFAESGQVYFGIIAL
Sequence of E-selectin (Homo sapiens) (P16581 whole entry, looked up): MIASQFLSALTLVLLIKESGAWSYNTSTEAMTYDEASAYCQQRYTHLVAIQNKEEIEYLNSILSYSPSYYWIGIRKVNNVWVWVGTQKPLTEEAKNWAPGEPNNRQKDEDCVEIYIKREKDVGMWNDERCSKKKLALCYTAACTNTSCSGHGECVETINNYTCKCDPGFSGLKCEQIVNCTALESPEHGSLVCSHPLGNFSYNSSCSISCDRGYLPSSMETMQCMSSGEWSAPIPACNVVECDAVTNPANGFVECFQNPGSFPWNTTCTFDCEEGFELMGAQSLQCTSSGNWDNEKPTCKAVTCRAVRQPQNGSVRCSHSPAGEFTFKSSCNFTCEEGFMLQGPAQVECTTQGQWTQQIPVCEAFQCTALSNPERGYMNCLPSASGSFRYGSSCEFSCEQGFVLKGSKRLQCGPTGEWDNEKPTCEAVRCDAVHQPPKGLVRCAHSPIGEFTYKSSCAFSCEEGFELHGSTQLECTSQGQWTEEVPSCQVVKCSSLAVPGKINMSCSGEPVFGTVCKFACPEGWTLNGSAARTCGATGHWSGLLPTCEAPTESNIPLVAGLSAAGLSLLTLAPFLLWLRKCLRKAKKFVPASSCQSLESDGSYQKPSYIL

c1ccc2cc3ccccc3cc2c1
not listed: [20]
inactive: all other assays above

OCCNCCO
not listed: [9]
inactive: all other assays above

O=c1[nH]cnc2c1ncn2[C@H]1CC[C@@H](CO)O1
not listed: [14] | [20]
inactive: all other assays above

O=C(O)c1cccc(C[C@@H]2COc3ccc(OCc4nc5cc(F)ccc5s4)cc3[C@@H]2O)c1
not listed: [9]
inactive: all other assays above
